The record followed here is PubChem BioAssay (EPA / NIEHS).

Where “and” joins values, the source holds several entries; their conditions need not be identical. Equal entries are not always repeated. Calls of active or inactive are those of the source. Rule for the calls: active = hit-call score of the fitted dose curve at least 0.9, where 1 is the maximum; inactive = score below 0.9.

Read-out in this assay: CD40, CD40 (gene 958)
Put plainly: BSK_SAg_CD40: BioMAP Diversity Plus: SAg Assay for CD40 Biomarker Activity (AID 2283088). Particulars: primary human HUVEC with PBMC; actives raise or lower the signal. On the procedure: BSK_SAg is a cell-based, multiplexed-readout assay that uses umbilical vein endothelium and peripheral blood mononuclear cells, a human vascular primary cell co-culture, with measurements taken at 24 hours after chemical dosing in a 96-well plate.BSK_SAg_CD40 is one of 10 assay component(s) measured or calculated from the BSK_SAg assay. It is designed to make measurements of enzyme-linked immunosorbent assay, a form of binding reporter, as detected with fluorescence intensity signals by Enzyme-linked immunosorbent assay technology.Data from the assay component BSK_SAg_CD40 was analyzed into 1 assay endpoint. This assay endpoint, BSK_SAg_CD40, was analyzed with bidirectional fitting relative to DMSO as the negative control and baseline of activity. Using a type of binding reporter, gain or loss-of-signal activity can be used to understand changes in the signaling as they relate to the gene CD40. Furthermore, this assay endpoint can be referred to as a primary readout, because this assay has produced multiple assay endpoints where this one serves a signaling function. To generalize the intended target to other relatable targets, this assay endpoint is annotated to the cytokine intended target family, where the subfamily is inflammatory factor.
The levels of cell surface (or secreted, indicated by the prefix "s") biomarker endpoints were measured by ELISA. Overt cytotoxicity to cells in confluent adherent cultures (all systems other than the BT system) was assessed by measuring total protein levels using sulforhodamine B (SRB) staining in parallel cultures at the time of biomarker measurements, indicated as SRB endpoints. For proliferation assays for adherent cell types, individual cell types are cultured at sub-confluence and relative cell numbers quantified by SRB staining at time points optimized for each system (48 h: 3C and CASM3C systems; 72 h: BT and HDF3CGF systems; 96 h: SAg system). SRB was performed by staining cells with 0.1% SRB after fixation with 10% TCA and reading wells at 560 nm.Viability and proliferation of PBMC (T cells) was quantified by Alamar Blue reduction for the SAg and BT systems. For PBMC viability (referred to as PBMC Cytotoxicity within the assay endpoint names), cells were plated (75,000/well in a 96-well plate) and then chemical samples added for 1 h before addition of activators, SEB and TSST-1 (20 ng/mL final concentration each). Cells were incubated for 90 h. Then, Alamar Blue (20 uL/well) (Invitrogen, Cat DAL1100) was added for 6 h, and the plates were read with a fluorescence microplate reader at 546/580 nm (excitation/emission). For PBMC proliferation, cells were plated and activated as above but incubated for only 16 h prior to addition of Alamar Blue. Plates were read after 6 h.
As for `CN(C)[C@@H]1C(=O)C(C(N)=O)=C(O)[C@@]2(O)C(=O)C3=C(O)c4c(O)cccc4[C@@](C)(O)[C@H]3[C@H](O)[C@@H]12`, the outcome was inactive.

For `COc1ccc(C(=CC(=O)N2CCOCC2)c2ccc(Cl)cc2)cc1OC`, the AC50 – broadly, the midpoint of the concentration-response curve, whichever way the signal moves – is 6.93 µM (active).

As to `CN(C)NC(=O)CCC(=O)O`, the result was inactive.

Take `COP(=O)(NC(C)=O)SC` (stereo not given): the result was inactive.

As to `COP(=O)(OC)C(O)C(Cl)(Cl)Cl` (stereo not given), the outcome was inactive.

In the case of `CCOP(=S)(Oc1cnc(C(C)(C)C)nc1)OC(C)C` (stereo not given), the AC50 was 30.8 µM (active).

Regarding `CCc1cnc(C2=NC(C)(C(C)C)C(=O)N2)c(C(=O)O)c1` (stereo not given), the result was inactive.

For `CCOP(=O)(NC(C)C)Oc1ccc(SC)c(C)c1` (stereo not given), the outcome was inactive.

Consider `Nc1nc(N)nc(NC2CC2)n1`, for which the result was inactive.

On to `CCOP(=S)(OCC)Oc1ccc([N+](=O)[O-])cc1`, for which the result was inactive.

For `CCOC(=O)COc1cc(-c2nn(C)c(OC(F)F)c2Cl)c(F)cc1Cl`, the result was inactive.

As for `C=C(C)[C@H]1Cc2c(ccc3c2O[C@@H]2COc4cc(OC)c(OC)cc4[C@@H]2C3=O)O1`, the AC50 was 7.75 µM (active).

On to `CCOC(=O)CC(SP(=O)(OC)OC)C(=O)OCC` (stereo not given), for which the result was inactive.

`CCCOCC(=Nc1ccc(Cl)cc1C(F)(F)F)n1ccnc1`: the AC50 is 18.1 µM (active).

For the molecule `CCOP(=S)(OCC)Oc1cc(C)nc(C(C)C)n1`, the result was inactive.

`CNc1cnn(-c2cccc(C(F)(F)F)c2)c(=O)c1Cl`: the AC50 was 11.7 µM (active).

For the molecule `CCOP(=O)(OCC)Oc1cc(C)nc(C(C)C)n1`, the outcome was inactive.

On to `CC[C@H](C)[C@H]1O[C@]2(C=C[C@@H]1C)C[C@@H]1C[C@@H](C/C=C(\C)[C@@H](O[C@H]3C[C@H](OC)[C@@H](O[C@H]4C[C@H](OC)[C@@H](NC)[C@H](C)O4)[C@H](C)O3)[C@@H](C)/C=C/C=C3\CO[C@@H]4[C@H](O)C(C)=C[C@@H](C(=O)O1)[C@]34O)O2`, for which the AC50 was 3.34 µM (active).

As to `CN(C)C(=O)Nc1cccc(C(F)(F)F)c1`, the result was inactive.

As for `CCC(=NOC/C=C/Cl)C1=C(O)CC(C2CCOCC2)CC1=O` (stereo not given), the outcome was inactive.

As to `C[N+]1(C)CCCCC1`, the outcome was inactive.

Take `CON=C(C(=O)OC)c1ccccc1CON=C(C)c1cccc(C(F)(F)F)c1`: the AC50 is 5.02 µM (active).

In the case of `COP(=O)(OC)OC(Br)C(Cl)(Cl)Br` (stereo not given), the AC50 is 30.2 µM (active).

Consider `CCNc1nc(Cl)nc(NC(C)(C)C#N)n1`, for which the result was inactive.

Consider `CCOP(=S)(OCC)OC(Cl)C(Cl)(Cl)Cl` (stereo not given), for which the result was inactive.

On to `S=C1NCCN1`, for which the result was inactive.

For the molecule `CCc1cccc(CC)c1N(COC)C(=O)CCl`, the AC50 was 20 µM (active).

With `CC(Oc1cccc(Cl)c1)C(=O)O` (stereo not given), the outcome was inactive.

Take `CCOP(=S)(OCC)Oc1ccc2c(C)c(Cl)c(=O)oc2c1`: the outcome was inactive.

As for `C#CC(C)(C)NC(=O)c1cc(Cl)cc(Cl)c1`, the outcome was inactive.

As to `CCCCOC(=O)c1ccccc1C(=O)O`, the result was inactive.

With `O=[N+]([O-])c1cc(C(F)(F)F)c(Cl)c([N+](=O)[O-])c1Nc1ncc(C(F)(F)F)cc1Cl`, the AC50 was 1.51 µM (active) and 1.86 µM (active).

On to `CCCCSP(=O)(SCCCC)SCCCC`, for which the outcome was inactive.

As to `Cc1nn(-c2cc(NS(C)(=O)=O)c(Cl)cc2Cl)c(=O)n1C(F)F`, the outcome was inactive.

Turning to `CCCCN(CC)c1c([N+](=O)[O-])cc(C(F)(F)F)cc1[N+](=O)[O-]`, the AC50 was 29.1 µM (active).

As for `COP(=O)(OC)SCn1c(=O)oc2cc(Cl)cnc21`, the AC50 was 20 µM (active).

In the case of `CC1(C(=O)Nc2ccc(O)c(Cl)c2Cl)CCCCC1`, the result was inactive.

Turning to `COc1cc(OC)nc(Sc2cccc(Cl)c2C(=O)O)n1`, the outcome was inactive.

`CCC(CC)Nc1c([N+](=O)[O-])cc(C)c(C)c1[N+](=O)[O-]`: the AC50 is 20 µM (active).

For the molecule `CCCSP(=O)(OCC)Oc1ccc(Br)cc1Cl` (stereo not given), the AC50 was 31.9 µM (active).
